# Compound activity deposited in PubChem by several laboratories.
# Shown are actives, neighbours in structure and some others; about 4.1% of the full set was active somewhere.
# DAX1 inh-1: inhibits human nuclear receptor DAX1; P51843; HEK293 Gal4-DAX1 luciferase reporter, luminescence; inhibition, % at 6.75 µM; actives 0.99% (n = 340,000); AID 504766;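 active = inhibition above the mean over all tested compounds plus 3 SD, cut at about 4.2% in these data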;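 note: 0% = DAX1-transfected cells with DMSO and 100% = empty-vector control cells with DMSO; inhibition shows as a rise in luminescence from relieved DAX1 repression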
# Target sequence (P51843 207-470 limits assumed): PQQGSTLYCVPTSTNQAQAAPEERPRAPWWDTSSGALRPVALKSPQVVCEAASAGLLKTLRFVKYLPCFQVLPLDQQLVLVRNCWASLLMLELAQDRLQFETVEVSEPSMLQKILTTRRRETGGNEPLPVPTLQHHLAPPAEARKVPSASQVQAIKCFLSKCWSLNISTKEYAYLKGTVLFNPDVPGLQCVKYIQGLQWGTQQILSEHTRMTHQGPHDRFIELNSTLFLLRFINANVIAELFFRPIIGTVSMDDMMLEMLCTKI
# ssDAF12 agonist: activators of S. stercoralis DAF-12 nuclear receptor; HEK293 ssDAF-12/GRIP1 lit1-tk-luc reporter, luminescence; % of 3 µM dafachronic acid response; activation, % at 6.8 µM; actives 1% (n = 370,000); AID 652126;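 active = activation above the mean over all tested compounds plus 3 SD, cut at about 0.9% in these data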;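 note: 0% = DMSO-only wells and 100% = 3 µM delta7-dafachronic acid wells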
# hgDAF12 agonist: hgDAF-12 agonism, primary luciferase screen | AID 687014 | activation, % at 6.8 µM | HEK293 GAL4-hgDAF12 UAS-luciferase reporter, agonist luminescence; normalized to butyrate control | actives 1.8% (n = 370,000);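 active = activation above a cutoff set at the mean of all screened compounds plus 3 SD, cut at about 10% in these data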;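 note: 0% = DMSO wells and 100% = sodium butyrate wells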
# PolyA inh: yeast polyadenylation inhibition; actives 0.02% (n = 300,000); S. cerevisiae SKY197-pL101 polyadenylation reporter, beta-gal luminescence; efflux-impaired pdr1/pdr3 knockout yeast; score 100 = 6 SD above DMSO; activity score, % at 12 µM;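 active = lowest replicate activity score at least 50, where 100 means six control SD above control mean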;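 note: yeast exposed to compound for 9 h at 30 °C; higher score means more reporter readthrough which indicates perturbed polyadenylation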
# hcDAF12 agonist: activates DAF-12 receptor from parasite H. contortus | HEK293 hcDAF-12 lit1-tk-luc reporter, luminescence; 0% DMSO, 100% Δ7-dafachronic acid | activation, % at 6.8 µM | actives 1.4% (n = 370,000);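 active = activation above the mean of all tested compounds plus 3 SD, cut at about 5.5% in these data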;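 note: 100% = response to 3 µM Δ7-dafachronic acid high control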
# DAX1 inh-2: DAX1 (NR0B1) inhibition, primary screen; HEK293T StAR-luciferase reporter, SF-1/DAX-1 repression relief; inhibition, % at 6.8 µM; actives 1.1% (n = 370,000); AID 652010;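 active = inhibition above the mean over all tested compounds plus 3 SD, cut at about 3.6% in these data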;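 note: 0% = DAX-1 cells with DMSO and 100% = cells lacking DAX-1 with DMSO; higher inhibition means more luminescence from relief of DAX-1 repression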
# * = called active by the depositor; / = not tested or not shown.
SMILES,DAX1 inh-1,ssDAF12 agonist,hgDAF12 agonist,PolyA inh,hcDAF12 agonist,DAX1 inh-2
N#Cc1ccccc1OCC(=O)NC(=O)NCc1ccco1,7.0*,-1,11*,5,1,1
CCCCCCCCN1C(=O)[C@@H](CC(=O)N2CCOCC2)C[C@@]2(C(=O)OC)C1=C[C@H](C(C)C)O[C@@H]2C1CC1,/,-1,-2,/,1,0
CCCc1nn(C)c(C(N)=O)c1[N+](=O)[O-],1,1.0*,2,8,5,1
C=CCn1cnc2c(sc3nc(C)cc(C)c32)c1=O,1,-1,3,-7,0,0
Nc1c(Cl)cc(N=Nc2ccccc2)cc1Cl,1,1.0*,7,/,5,3
CCCCC(=O)OCc1c(-c2ccccc2)ncc2ccccc12,0,-1,0,/,-1,0
Cc1cc(C)cc(C(=O)OCC(=O)NC(=O)NC2CCCC2)c1,0,-1,-3,/,-1,-2
CN(C)c1ccc(C(=S)NC2CCCCC2)cc1,5.1*,0,13*,8,4,4.3*
N/C(=N\OC(=O)CCC1CCCC1)c1ccccn1,2,0,8,15,1,4.2*
Nc1ccc(F)c(CN2CCN(c3ncc(Cc4ccccc4)cn3)CC2)c1,/,-2,-6,/,-3,-3
Nc1ccc(Br)cc1Br,2,-1,-1,-1,0,0
O=C(COC(=O)c1c(F)cccc1Cl)NC1CCCCC1,1,1.0*,6,/,2,2
O=c1oc2ccc3ccccc3c2cc1-c1nnc(-c2cccs2)o1,3,1,11*,-5,3,2
CCCCCC1CCC(c2ccc(/C(N)=N/O)cc2)CC1 (stereo not given),5.5*,-1,-2,4,1,0
O=c1[nH]c2ccc(NS(=O)(=O)c3ccc(Cl)cc3)cc2[nH]1,5.0*,-2,1,0,2,0
Cc1cccc(Cn2cc(COC(=O)NCCc3ccccc3)nn2)c1,/,-1,2,/,-1,0
CC1CCCC(C)N1CCCNC(=O)c1ccc2nc(N3CCCCC3)sc2c1 (stereo not given),2,-1,9,2,2,3.8*
CCOC(=O)c1cn(Cc2ccc(C)cc2)nn1,-1,-1,-2,10,5.8*,-1
CCOc1ccc(-n2c(=O)c3c4c(sc3n(CC(=O)NCC3CCCO3)c2=O)CCCC4)cc1 (stereo not given),-2,-2,4,-5,-1,0
Cc1ccccc1N1CCN(C2=Nc3ccccc3Sc3ccccc32)CC1,/,-2,-7,/,-3,-1
Nc1nnn(-c2ccccc2)c1-c1ccccc1,4.6*,-2,-1,19,2,0
Cn1cc(C(=O)N/N=C/C2=C(N3CCOCC3)C(=C/c3ccc([N+](=O)[O-])cc3)/CC2)ccc1=O,-1,-1,12*,-4,0,0
CCCn1c(N)c(C(=O)CN(C)CC(=O)Nc2ccccc2C(F)(F)F)c(=O)[nH]c1=O,0,-1,1,/,0,-2
O=C(COC(=O)c1ccco1)Nc1nc2ccc([N+](=O)[O-])cc2s1,-1,-1,-1,-12,0,0
Cn1nc(C(=O)OCC(=O)Nc2cc(Cl)ccc2C#N)c2ccccc2c1=O,0,0,2,/,3,1
CCOc1ccccc1CN1CCN(Cc2ccc3cc(F)ccc3n2)CC1CCO (stereo not given),5.4*,0,2,3,5,0
Cc1ccn(CCC(=O)NC2CC(C)(C)Cc3c2cnn3-c2ccccc2C)n1 (stereo not given),1,-1,2,-12,3,3.8*
CCN1CCCC1CNC(=O)Cn1nc(C)n2c(cc3cc(F)ccc32)c1=O (stereo not given),1,0,-1,-5,0,1
